Holding throughout (test): NCI-60 one-dose screen, 48 h (100 = growth as untreated, 0 = no growth, -100 = all killed)
Holding throughout (conditions): 10 µM unless noted

Test [1] relates to DU-145 prostate.
Test [2] deals with K-562 leukemia.
The subject of test [3] is MALME-3M melanoma.
For test [4], the system named is MDA-MB-231 breast.
The test system of test [5] is RXF 393 renal.
For test [6], the system named is SF-268 CNS.
Test [7] has as its system SF-295 CNS.
The subject of test [8] is SF-539 CNS.
In test [9] the test system is UACC-257 melanoma.
Test [10] concerns M14 melanoma.

About 83,000 compounds went through this panel and 20% of them were active in at least one assay; those are over-represented in the sample as a whole.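 Step 1: grow cells in 96-well plates. Step 2: add test compound at a single concentration. Step 3: incubate 48 h. Step 4: record percent growth.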 Values without a mark were called inactive. Active and inactive are the calls of the source. How the source made its calls: active means growth percent below 10; inactive means the rest.

As to `COc1ccc(C2CC(c3ccc(Nc4ccnc5cc(Cl)ccc45)cc3)=NN2C(C)=O)cc1` (stereo not given), the growth was 88.1% in test [1]; 32.3% in [2]; 58.2% in test [3]; 80.9% in test [4]; 73.1% in test [5]; 72.2% in test [6]. In addition, the growth in [7] is 42.6%; in [8], 95.8%; in test [9] it was 88%; in test [10] it was 79.5%.
With `COc1ccc2nc(-c3ccc(Cl)cc3)cc(-c3nnc(SCC(=O)Nc4ccc(C(C)=O)cc4)n3-c3ccccc3)c2c1`, the growth in test [1] is 105%; in [2], 104%; in test [3], 92.9%; in [4] it was 86.8%; in test [5], 102%; in test [6], 87.3%. In addition, the growth was 102% in test [7], 85.4% in [8], 110% in test [9] and 93.8% in [10].
`Cc1ccc(-c2csc(N)n2)cc1`: the growth in [1] was 123%; in [2] it was 94.4%; in [3] it was 124%; in test [4], 96.6%; in [5], 110%; in test [6], 101%. Besides, the growth was 110% in test [7], 102% in [8], 79.9% in test [9] and 102% in test [10].
Regarding `COc1cc(/C=C2\SC(N3CCCCC3)=NC2=O)ccc1OCCCCCCOc1ccc(/C=C2\SC(N3CCCCC3)=NC2=O)cc1OC`, the growth in [1] was -7% (active); in [2], 3.85% (active); in [3], 5.59% (active); in [4], 20.9%; in [5] it was -44.3% (active); in test [6], -1.61% (active). Besides, the growth was 4.37% (active) in [7], -1.19% (active) in test [8], -0.986% (active) in [9] and 13.1% in test [10].
For `COc1cccc(N2CCN(c3cccc(C)n3)CC2)c1`, the growth is 106% in [1]; 85.2% in test [2]; 102% in test [3]; 101% in test [4]; 76.4% in test [5]; 129% in test [6]. Also, the growth was 83.2% in test [7], 101% in [8], 97.7% in test [9] and 89.9% in [10].
As for `CCOC(=O)CCN(c1c(Cl)ssc1=O)C(C)C`, the growth in test [1] is 100%; in [2], 106%; in test [3] it was 111%; in [4], 104%; in test [5] it was 87.8%; in test [6], 113%. For the same compound, the growth in test [7] is 119%; in test [8], 97.7%; in test [9], 95.5%; in [10], 84.7%.
As for `c1ccc(-c2nc(Nc3nccnn3)c3ccccc3n2)cc1`, the growth is 99.5% in test [1]; 91.1% in test [2]; 99.1% in test [3]; 91.8% in test [4]; 96.7% in test [5]; 98% in test [6]. For the same compound, the growth in test [7] was 98%; in test [8] it was 99.1%; in [9], 109%; in test [10], 99.3%.
On to `O=C(O)C1C(c2ccccc2)c2ccccc2C(O)C1CO` (stereo not given), for which the growth in test [1] was 136%; in test [2], 111%; in [3], 146%; in test [4], 94.9%; in test [5] it was 123%; in test [6] it was 116%. For the same compound, the growth in test [7] is 120%; in [8], 99.7%; in test [9] it was 98.9%; in test [10], 99.5%.
Consider `O=C(NC1CCCCC1)c1ccc(Nc2ncnc3c2cnn3-c2ccccc2)cc1`, for which the growth was 54.6% in test [1]; 73.2% in test [2]; 2.93% (active) in test [3]; 8.76% (active) in test [4]; 62.2% in test [5]; 36.9% in [6]. Moreover, the growth was 73.4% in test [7], 43.7% in test [8], 56.5% in test [9] and 69.1% in test [10].
Consider `O=C1c2cc3c(cc2-c2c1c1ccc(Cl)cc1c(=O)n2CCCNCCO)OCO3`, for which the growth is -93.7% (active) in [1]; -78.3% (active) in test [2]; -84.8% (active) in [3]; -79.5% (active) in [4]; -78.6% (active) in test [5]; -76.7% (active) in [6]. Further, the growth in test [7] is -86.9% (active); in [8], -84.6% (active); in test [9], -59% (active); in [10], -83.3% (active).
As for `CO[C@H]1/C=C/O[C@@]2(C)Oc3c(C)c(O)c4c(O)c(c(/C=N/N5C(C)CN(Cc6ccc(C#N)cc6)CC5C)c(O)c4c3C2=O)NC(=O)/C(C)=C\C=C\[C@H](C)[C@H](O)[C@@H](C)[C@@H](O)[C@@H](C)[C@H](OC(C)=O)[C@@H]1C` (stereo not given in full), the growth in test [1] was 45.3%; in test [2], 16.3%; in test [3], 8.74% (active); in test [4], 90.3%; in [5], 43.7%; in [6], 35%. For the same compound, the growth in [7] was 0.574% (active); in [8] it was 16%; in test [9], 45.1%; in test [10], 36.8%.
For the compound `CC[N+](CCCCCCCCCC[N+](CC)(c1ccccn1)c1ccccn1)(c1ccccn1)c1ccccn1`, the growth is 13.6% in [1]; -2.68% (active) in test [2]; -10.7% (active) in test [3]; 15.9% in test [4]; 46.1% in test [5]; 17.1% in [6]. Also, the growth in [7] was -71.2% (active); in test [8], 11%; in test [9], -19.2% (active); in test [10], 10.3%.
Take `C/C(=C\CCc1ccoc1)CC/C=C(\C)CCCN1CCOCC1`: the growth was 73.9% in test [1]; 20.6% in [2]; 55.8% in test [3]; 43.7% in [4]; 50.1% in [5]; 72.6% in test [6]. Moreover, the growth in test [7] was 67.8%; in [8] it was 78.2%; in [9] it was 53.4%; in [10], 62.6%.
Turning to `N#Cc1c(-c2ccccc2)cc(-c2ccccc2)n(CCCC(=O)O)c1=O`, the growth in [1] was 111%; in test [2], 94.1%; in test [3], 96.5%; in test [4] it was 94.9%; in test [5], 91.5%; in test [6], 102%. For the same compound, the growth in test [7] was 93.2%; in [8], 102%; in test [9] it was 96.5%; in [10], 96%.
Consider `COc1ccc(Oc2ccccc2NC(=O)CNC(=O)c2cccc3ccccc23)cc1`, for which the growth is 17.5% [5 µM] in test [1]; 8.48% [5 µM] (active) in [2]; 72.9% [5 µM] in [3]; 29.4% [5 µM] in test [4]; 10.3% [5 µM] in test [5]; 44.1% [5 µM] in test [6]. The growth is 13.2% [5 µM] in [7], -21.5% [5 µM] (active) in test [8], 48.6% [5 µM] in test [9] and 12.6% [5 µM] in test [10].
As to `CCCCCCC(CC#N)(CCC)CCCC` (stereo not given), the growth in test [1] is 121%; in test [2], 106%; in [3], 100%; in test [4], 106%; in test [5], 106%; in test [6] it was 115%. The growth in test [7] is 39.5%; in test [8], 85.3%; in test [9], 104%; in [10] it was 110%.
With `CNCCCn1c2c(c3ccc(F)cc3c1=O)C(=O)c1cc(OC)cnc1-2`, the growth in [1] was 0.683% (active); in [2], 1.41% (active); in test [3] it was -56.6% (active); in [4], 11.7%; in [5], -78.8% (active); in [6] it was 4.62% (active). The growth in test [7] is -15.3% (active); in test [8], -24.7% (active); in test [9], -16.5% (active); in [10], -10.8% (active).
As to `O=C1C(=O)c2c(nc3ccc(Cl)cn23)-c2ccccc21`, the growth in test [1] is -100% (active); in [2] it was -100% (active); in [3], -81.8% (active); in [4], -59% (active); in test [5], -100% (active); in [6] it was -95.3% (active). The growth is -80.3% (active) in [7], -100% (active) in test [8], -93.3% (active) in test [9] and -98.7% (active) in [10].
In the case of `COc1cc(NC(=O)NCc2ccco2)ccc1-c1ccc(NC(=O)NCc2ccco2)cc1OC`, the growth in [1] was 56.6%; in [2], 36%; in test [3] it was 78%; in test [4], 43.2%; in [5] it was -10.7% (active); in test [6], 56.8%. Also, the growth in test [7] was 46.3%; in [8] it was -1.88% (active); in [9], 51%; in test [10], 64.3%.
Consider `Clc1ccc(C2=NN(c3ccc(Cl)cc3)C(c3cccc(Nc4ccnc5cc(Cl)ccc45)c3)C2)cc1` (stereo not given), for which the growth in test [1] is 96.2%; in test [2], 75.1%; in test [3] it was 87.1%; in test [4] it was 84.5%; in test [5], 82.5%; in test [6], 84.3%. In addition, the growth is 88.6% in [7], 96.5% in test [8], 76.8% in [9] and 84.8% in test [10].
In the case of `CCCc1n(Cc2ccc3ccccc3c2)cc[n+]1Cc1ccc2ccccc2c1`, the growth was 20.3% in test [1]; 2.49% (active) in test [2]; -49.6% (active) in [3]; -80.1% (active) in test [4]; -30.4% (active) in test [5]; 7.55% (active) in test [6]. In addition, the growth in test [7] is -1.49% (active); in test [8], 1.21% (active); in test [9], -33.6% (active); in test [10], -28.4% (active).
In the case of `COc1ccc(-c2cc(-c3cccnc3)nc3sc(C(=O)Nc4ccccc4)c(N)c23)cc1OC`, the growth in [1] is 54.6%; in test [2], 34.2%; in test [3], 109%; in [4], 69.7%; in test [5], 76%; in test [6], 69%. Besides, the growth is 77.2% in test [7], 73.3% in test [8], 107% in [9] and 66.3% in test [10].
In the case of `CC1C(=O)NC2=Nc3ccccc3C(=O)NN21` (stereo not given), the growth in test [1] is 119%; in test [2], 101%; in test [3], 104%; in test [4] it was 90.4%; in test [5], 116%; in test [6], 113%. For the same compound, the growth was 105% in test [7], 103% in test [8], 114% in test [9] and 102% in test [10].
Consider `COc1cnc2c(c1)C(=O)c1c-2n(CCCN2CCC(O)CC2)c(=O)c2cc(F)ccc12`, for which the growth in test [1] was -8.46% (active); in test [2], -0.117% (active); in test [3] it was -61.9% (active); in [4], 19.9%; in test [5], -43.1% (active); in test [6], 9.51% (active). The growth in test [7] is -20.7% (active); in [8] it was -17.1% (active); in test [9], -16.3% (active); in test [10], -22.4% (active).
For `COc1cc(/C=C/C(=O)c2c(C)n([O-])c3ccc(Cl)cc3[n+]2=O)cc(OC)c1OC`, the growth is 66.8% in test [1]; 45.8% in test [2]; 78.7% in [3]; 78.5% in test [4]; 42.6% in test [5]; 74% in [6]. The growth was 114% in test [7], 96.9% in [8], 81.3% in test [9] and 78.4% in test [10].
As for `COc1ccc2c(c1)[n+](=O)c(C(=O)/C=C/c1cc(OC)c(OC)c(OC)c1)c(C)n2[O-]`, the growth in [1] is 47.6%; in test [2], 35.4%; in test [3], 91.8%; in test [4] it was 67.9%; in test [5] it was 48.6%; in test [6], 56.3%. Besides, the growth in [7] is 87.5%; in test [8], 81.9%; in [9], 80.5%; in test [10] it was 80.1%.
Take `CN(C)c1ccc(-c2nc3ncc(Br)cc3o2)cc1`: the growth in test [1] was 99.8%; in [2], 81.5%; in test [3], 118%; in [4], 90.2%; in test [5], 83.8%; in test [6], 114%. Moreover, the growth in [7] was 109%; in test [8], 91.4%; in test [9] it was 104%; in test [10], 97.6%.

These data come from PubChem BioAssay (NCI).
